Measurements published in PubChem BioAssay (EPA / NIEHS).
Activity calls are given as the source filed them. The calls were made as follows: active = hit-call score of the fitted dose curve at least 0.9, where 1 is the maximum; inactive = score below 0.9.

Columns and labels:
[1] = read-out: Human Leukocyte Antigen - DR isotype (HLADR), HLA-DRA (gene 3122); experiment: BSK_BE3C_HLADR: BioMAP Diversity Plus: BE3C Assay for Human Leukocyte Antigen - DR isotype (HLADR) Biomarker Activity (AID 2283032); conditions: primary human bronchial epithelial cells; actives raise or lower the signal
Method in brief: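 BioMAP BE3C format: human bronchial epithelium, 24 h compound treatment, ELISA detection of HLA-DR, with bidirectional analysis relative to DMSO.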

[2] = read-out: Vascular cell adhesion molecule 1 (VCAM1), VCAM1 (gene 7412); experiment: BSK_4H_VCAM1: BioMAP Diversity Plus: 4H Assay for Vascular cell adhesion molecule 1 (VCAM1) Biomarker Activity (AID 2283033); conditions: primary human endothelial cells (HUVEC); actives raise or lower the signal
Method in brief: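 In this human endothelial (HUVEC) system, biomarker ELISA was run 24 h after compound addition, and total protein in parallel wells was assessed by SRB at 560 nm; DMSO served as negative control.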

[3] = read-out: Interferon-gamma inducible Protein 10 (IP10), CXCL10 (gene 3627); experiment: BSK_BE3C_IP10: BioMAP Diversity Plus: BE3C Assay for Interferon-gamma inducible Protein 10 (IP10) Biomarker Activity (AID 2283034); conditions: primary human bronchial epithelial cells; actives raise or lower the signal
Method in brief: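 BE3C cells (human bronchial epithelial, primary); 24 h exposure; ELISA for IP-10; DMSO-referenced bidirectional fit.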

[4] = read-out: Monokine induced gamma interferon (MIG), CXCL9 (gene 4283); experiment: BSK_BE3C_MIG: BioMAP Diversity Plus: BE3C Assay for Monokine induced gamma interferon (MIG) Biomarker Activity (AID 2283035); conditions: primary human bronchial epithelial cells; actives raise or lower the signal
Method in brief: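 ELISA quantified MIG after 24 h exposure of primary bronchial epithelial cultures, analysed in both directions relative to DMSO. Cytotoxicity tracked in parallel cultures by sulforhodamine B staining.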

[5] = read-out: Transforming growth factor beta 1 (TGFb1), TGFB1 (gene 7040); experiment: BSK_BE3C_TGFb1: BioMAP Diversity Plus: BE3C Assay for Transforming growth factor beta 1 (TGFb1) Biomarker Activity (AID 2283036); conditions: primary human bronchial epithelial cells; actives raise or lower the signal
Method in brief: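 TGF-b1 measured via ELISA, 24 h after chemical dosing of human bronchial epithelial cells (BE3C). Overt cytotoxicity assessed in parallel by SRB (0.1%, TCA-fixed, 560 nm); analysis bidirectional relative to DMSO.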

[6] = read-out: Plasminogen activator inhibitor-1 (PAI1), SERPINE1 (gene 5054); experiment: BSK_BE3C_PAI1: BioMAP Diversity Plus: BE3C Assay for Plasminogen activator inhibitor-1 (PAI1) Biomarker Activity (AID 2283037); conditions: primary human bronchial epithelial cells; actives raise or lower the signal
Method in brief: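 In this multiplexed primary-cell system, bronchial epithelial cells receive test chemical and are sampled at 24 h. PAI-1 is read by ELISA, with DMSO serving as negative control for bidirectional fitting.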

[7] = read-out: urokinase plasminogen activator (uPA), PLAU (gene 5328); experiment: BSK_BE3C_uPA: BioMAP Diversity Plus: BE3C Assay for urokinase plasminogen activator (uPA) Biomarker Activity (AID 2283038); conditions: primary human bronchial epithelial cells; actives raise or lower the signal
Method in brief: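 Measured by ELISA: uPA from human primary bronchial epithelial cells 24 h after chemical treatment. Values derive from bidirectional curve fitting with DMSO serving as negative control. Total protein by SRB staining in parallel wells flagged overt cytotoxicity.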

[8] = read-out: Urokinase-type plasminogen activator receptor (uPAR), PLAUR (gene 5329); experiment: BSK_BE3C_uPAR: BioMAP Diversity Plus: BE3C Assay for Urokinase-type plasminogen activator receptor (uPAR) Biomarker Activity (AID 2283039); conditions: primary human bronchial epithelial cells; actives raise or lower the signal
Method in brief: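 Chemically treated human bronchial epithelial cells (lung primary) are assayed for uPAR by ELISA after 24 h, with data fitted in both directions using DMSO as negative control.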

[9] = read-out: Interleukin-6 (IL6), IL6 (gene 3569); experiment: BSK_CASM3C_IL6: BioMAP Diversity Plus: CASM3C Assay for Interleukin-6 (IL6) Biomarker Activity for (AID 2283040); conditions: primary human coronary artery smooth muscle cells; actives raise or lower the signal
[10] = read-out: Tissue plasminogen activator (tPA), PLAT (gene 5327); experiment: BSK_BE3C_tPA: BioMAP Diversity Plus: BE3C Assay for Tissue plasminogen activator (tPA) Biomarker Activity (AID 2283041); conditions: primary human bronchial epithelial cells; actives raise or lower the signal
Method in brief: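 Using human lung primary bronchial epithelial cells, tPA was measured by ELISA 24 h after dosing; data fitted relative to DMSO.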

[11] = read-out: Interleukin-8 (IL8), CXCL8 (gene 3576); experiment: BSK_CASM3C_IL8: BioMAP Diversity Plus: CASM3C Assay for Interleukin-8 (IL8) Biomarker Activity (AID 2283042); conditions: primary human coronary artery smooth muscle cells; actives raise or lower the signal;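 also: IL-8 protein level quantified by ELISA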
[12] = read-out: Human Leukocyte Antigen - DR isotype (HLADR), HLA-DRA (gene 3122); experiment: BSK_CASM3C_HLADR: BioMAP Diversity Plus: CASM3C Assay for Human Leukocyte Antigen - DR isotype (HLADR) Biomarker Activity (AID 2283043); conditions: primary human coronary artery smooth muscle cells; actives raise or lower the signal;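 also: cell-surface HLA-DR protein level quantified by ELISA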
[13] = read-out: Macrophage colony-stimulating factor (MCSF), CSF1 (gene 1435); experiment: BSK_CASM3C_MCSF: BioMAP Diversity Plus: CASM3C Assay for Macrophage colony-stimulating factor (MCSF) Biomarker Activity (AID 2283044); conditions: primary human coronary artery smooth muscle cells; actives raise or lower the signal;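 also: M-CSF protein amount quantified by ELISA after 24 h exposure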
[14] = read-out: Low-density lipoprotein receptor (LDLR), LDLR (gene 3949); experiment: BSK_CASM3C_LDLR: BioMAP Diversity Plus: CASM3C Assay for Low-density lipoprotein receptor (LDLR) Biomarker Activity (AID 2283045); conditions: primary human coronary artery smooth muscle cells; actives raise or lower the signal;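 also: LDLR protein level on the cell surface quantified by ELISA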
[15] = read-out: Monocyte Chemoattractant Protein-1 (MCP1), CCL2 (gene 6347); experiment: BSK_CASM3C_MCP1: BioMAP Diversity Plus: CASM3C Assay for Monocyte Chemoattractant Protein-1 (MCP1) Biomarker Activity (AID 2283046); conditions: primary human coronary artery smooth muscle cells; actives raise or lower the signal;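 also: MCP-1 level quantified by ELISA 24 h after dosing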
[16] = BSK_CASM3C_Proliferation: Cell Proliferation Assessment in the BioMAP Diversity Plus: CASM3C Assay (AID 2283047); conditions: primary human coronary artery smooth muscle cells;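 also: sulforhodamine B total protein stain as relative cell number at 560 nm; sub-confluent cells exposed 48 h before staining; fitted both ways against DMSO so gain or loss of cell number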
[17] = read-out: Monokine induced gamma interferon (MIG), CXCL9 (gene 4283); experiment: BSK_CASM3C_MIG: BioMAP Diversity Plus: CASM3C Assay for Monokine induced gamma interferon (MIG) Biomarker Activity (AID 2283048); conditions: primary human coronary artery smooth muscle cells; actives raise or lower the signal;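 also: MIG protein level measured by ELISA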
[18] = read-out: serum amyloid A (SAA), SAA1 (gene 6288); experiment: BSK_CASM3C_SAA: BioMAP Diversity Plus: CASM3C Assay for serum amyloid A (SAA) Biomarker Activity (AID 2283049); conditions: primary human coronary artery smooth muscle cells; actives raise or lower the signal;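 also: SAA protein level quantified by ELISA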
[19] = BSK_CASM3C_SRB: Viability Assessment in the BioMAP Diversity Plus: CASM3C Assay (AID 2283050); conditions: primary human coronary artery smooth muscle cells;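 also: total protein by SRB staining as cytotoxicity measure in parallel cultures; cells exposed to compound for 24 h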
[20] = read-out: Thrombomodulin, THBD (gene 7056); experiment: BSK_CASM3C_Thrombomodulin: BioMAP Diversity Plus: CASM3C Assay for Thrombomodulin Biomarker Activity (AID 2283051); conditions: primary human coronary artery smooth muscle cells; actives raise or lower the signal;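 also: thrombomodulin protein level measured by ELISA 24 h after dosing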

Measured: AC50

CC(=O)CC(C)(C)O
inactive: all assays above

CCN(CC)CCNc1ccc(CNC=O)c2sc3ccc(OC)cc3c(=O)c12
active: [1] 11 µM | [2] 30.7 µM | [3] 14.3 µM | [6] 1.61 µM | [7] 20 µM | [8] 12.9 µM | [9] 20 µM | [11] 35.6 µM | [12] 12.3 µM | [13] 25.9 µM | [15] 26.9 µM | [16] 20 µM | [18] 20.3 µM | [19] 26.3 µM | [20] 31.2 µM
inactive: [4] | [5] | [10] | [14] | [17]

OC1CCC(C2CCCCC2)CC1 (centres undefined)
inactive: all assays above

c1ccc2c(c1)ccc1ccccc12
inactive: all assays above

CCC(C)(C)C1CCC(O)CC1 (centres undefined)
inactive: all assays above

NCC(F)(F)C(F)(F)C(F)(F)C(F)(F)C(F)(F)C(F)(F)C(F)(F)F
not listed: [5]
inactive: all other assays above

CCOC(=O)CC(O)(CC(=O)OCC)C(=O)OCC
inactive: all assays above

Oc1cccc(O)c1
inactive: all assays above

NC(=O)N1C(=O)C(C(=O)c2cc(Cl)cs2)c2cc(F)c(Cl)cc21 (centres undefined)
inactive: [9] | [11] | [13] | [14] | [17] | [18] | [20]
active: [1] 2.85 µM | [2] 24.5 µM | [3] 6.63 µM | [4] 9.59 µM | [5] 2.88 µM | [6] 3.15 µM | [7] 6.91 µM | [8] 6.27 µM | [10] 2.33 µM | [12] 14.1 µM | [15] 7.46 µM | [16] 27.4 µM | [19] 23.8 µM

O=C(OCCOCCOC(=O)c1ccccc1)c1ccccc1
inactive: all assays above

COC(=O)CCCCC(=O)OC
inactive: all assays above
